From PubChem BioAssay (NCI)
The panel holds about 79,000 compounds, 15% with a hit somewhere; the sample as a whole holds those more often. Rule as the data show it: active = growth inhibition above about 70%; inactive = the rest.

Key:
[1] = NCI Yeast Anticancer Drug Screen. Data for the rad50 strain (AID 155);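 also: 0% = growth of vehicle-only cultures of the same strain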; conditions: S. cerevisiae rad50 strain growth inhibition; at 50.0 µM; hits give high values
Summary of the method: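 Compounds were tested on a yeast strain with an engineered DNA damage repair alteration; the reported value is growth inhibition normalised to vehicle treatment.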

[2] = NCI Yeast Anticancer Drug Screen. Data for the mec2-1 strain (AID 157); conditions: S. cerevisiae mec2-1 strain, at 50.0 µM, hits give high values
Summary of the method: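 Test agents were screened against the mec2-1 yeast strain, with defined DNA repair or cell cycle alteration. Growth was scored as inhibition against vehicle-only controls.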

[3] = NCI Yeast Anticancer Drug Screen. Data for the sgs1 mgt1 strain (AID 161);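 also: 0% = growth of cultures given vehicle only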; conditions: S. cerevisiae sgs1 mgt1 strain, at 50.0 µM, hits give high values
Summary of the method: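 Inhibition of yeast growth, normalised to vehicle-treated controls, is reported for a strain bearing genetic alterations in DNA damage repair.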

[4] = NCI Yeast Anticancer Drug Screen. Data for the cln2 rad14 strain (AID 165);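 also: 0% = growth equal to vehicle treated cultures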; conditions: S. cerevisiae cln2 rad14 strain, at 50.0 µM, hits give high values
Summary of the method: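 Growth of compound-exposed yeast (cln2 rad14 genotype) measured and expressed as inhibition relative to vehicle.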

[5] = NCI Yeast Anticancer Drug Screen. Data for the bub3 strain (AID 167); conditions: S. cerevisiae bub3 mutant strain, at 50.0 µM, hits give high values
Summary of the method: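 Growth of a checkpoint-deficient yeast mutant is measured after compound exposure. Values represent inhibition relative to vehicle.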

[6] = NCI Yeast Anticancer Drug Screen. Data for the mlh1 rad18 strain (AID 175); conditions: S. cerevisiae mlh1 rad18 strain growth inhibition; at 50.0 µM; hits give high values
Summary of the method: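 In this whole-cell yeast screen, a strain with altered DNA damage repair is challenged with compound, and its growth is measured against matched vehicle-treated controls.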

Measured: growth inhibition

Cn1nc(-c2ccccc2)c(-c2ccccc2)c(C#N)c1=O
inactive: [1] 0.05% | [2] -3.55% | [3] 0.4% | [4] -22.6% | [5] -1.8% | [6] 0.8%

O/N=C(\c1ccccc1)C1c2ccccc2-c2ccccc21
inactive: [1] -10.1% | [2] -17.9% | [3] -19.9% | [4] 21.4% | [5] -5.9% | [6] -17.4%

Cc1cccc2c(N)c3cccc(C(=O)NCC[N+](C)(C)[O-])c3nc12
inactive: [1] 8.7% | [2] -13.3% | [3] 11.1% | [4] 31% | [5] 18.4% | [6] 20.6%

O=C(O)C1CCC1C(=O)O (stereo not given)
inactive: [1] -18.1% | [2] -24.1% | [3] -23.5% | [4] -23.9% | [5] 10.2% | [6] -2.5%

CCN(CC)CCOc1cccc(O)c1
inactive: [1] -5.95% | [2] -16.1% | [3] -12.1% | [4] -50.5% | [5] -8.3% | [6] -2.9%

CCN(CC)Cc1cc(NC(C)=O)ccc1O
inactive: [1] -5.1% | [2] -13.7% | [3] -17.4% | [4] 11.1% | [5] -4.95% | [6] 2.3%

O=C(c1ccccc1)c1c[nH]c(=O)[nH]c1=O
inactive: [1] -17.1% | [2] 10.2% | [3] -3% | [4] -3.2% | [5] 0.4% | [6] -26.9%

O=C1c2ccccc2-c2nnsc21
inactive: [1] -20.7% | [2] -14.4% | [3] 2.3% | [4] -12.6% | [5] -6.2% | [6] 19.5%

NC(N)=NS(=O)(=O)c1ccc(Nc2c3ccccc3nc3c(C(=O)Nc4ccc(S(N)(=O)=O)cc4)ccc(Cl)c23)cc1
inactive: [1] -8.55% | [2] -2.1% | [3] -2.75% | [4] 29.8% | [5] -2.25% | [6] 7.85%

CC(=O)OCC1OC(n2ncnc2CI)C(OC(C)=O)C(OC(C)=O)C1OC(C)=O (stereo not given)
inactive: [1] 36.5% | [2] 8.35% | [3] 13.6% | [4] 16.9% | [5] 4.15% | [6] 21.5%

CCCCOC(=O)c1ccccc1OC
inactive: [1] -16.1% | [2] 7.2% | [3] -2.3% | [4] 16.9% | [5] 12.1% | [6] -6.9%

O=S1(=O)NNC(=NCc2ccc(Cl)c(Cl)c2)c2ccccc21
inactive: [1] 11.2% | [2] -11.8% | [3] -6.15% | [4] -1.4% | [5] 3.2% | [6] -16.4%

CCSCC1C=CC(n2cnc3c(N)ncnc32)O1 (stereo not given)
inactive: [1] -10.3% | [2] -29.2% | [3] -22.1% | [4] -0.25% | [5] 5.55% | [6] 10.1%

O=C(O)CCC(=O)Nc1ccc(C(=O)O)c(O)c1
inactive: [1] 8.4% | [2] -27.8% | [3] -11.1% | [4] -4.45% | [5] 20.9% | [6] -17.9%

CC(=O)CC(OC(C)=O)C1=CCC2C(CC1C)OC(=O)C2C (stereo not given)
inactive: [1] 45.8% | [2] 9.8% | [3] -22.6% | [4] -0.65% | [5] -36.5% | [6] -56.6%

O=C(NC(COC(=O)c1ccccc1)COC(=O)c1ccccc1)c1ccccc1
inactive: [1] 29.5% | [2] 7.85% | [3] 12.8% | [4] 12.8% | [5] -1.1% | [6] 9.95%

O=C([O][Sb]([O]C(=O)C(Br)Br)([c]1ccccc1)([c]1ccccc1)[c]1ccccc1)C(Br)Br
inactive: [1] 15.7% | [2] 5% | [3] 20.6% | [4] -14.2% | [5] -0.1% | [6] 36.6%

COC(=O)c1ccncc1
inactive: [1] -2.6% | [2] 2.95% | [3] -2.8% | [4] -35.8% | [5] 10.4% | [6] -0.45%

CC/C=N/Nc1cn[nH]c(=O)c1Cl
inactive: [1] -1.3% | [2] 0.1% | [3] 9.85% | [4] 4.85% | [5] -7.75% | [6] -14.9%

COc1ccc(CC2Cc3ccccc3CC(=O)N2)cc1OC (stereo not given)
inactive: [1] 36.5% | [2] -54.3% | [3] -4.4% | [4] 3.65% | [5] 25.6% | [6] -38.1%
